Assay [1] can be described thus: NCI Yeast Anticancer Drug Screen. Data for the rad50 strain (AID 155).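 Also: 0% = growth of vehicle-only cultures of the same strain.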 To be noted: S. cerevisiae rad50 strain growth inhibition, active compounds read high; at 50.0 µM unless noted. The gist of the method:
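DNA repair mutant yeast, compound exposure, growth read-out; inhibition is taken relative to vehicle.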

The nature of assay [2]: NCI Yeast Anticancer Drug Screen. Data for the mec2-1 strain (AID 157). To be noted: S. cerevisiae mec2-1 strain, active compounds read high; at 50.0 µM unless noted. A digest of the protocol: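 Strain: mec2-1 (DNA repair/cell cycle alteration). Compound exposure, then growth measured; inhibition expressed relative to vehicle.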
The nature of assay [3]: NCI Yeast Anticancer Drug Screen. Data for the sgs1 mgt1 strain (AID 161).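 Also: 0% = growth of cultures given vehicle only.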 The conditions noted are these: S. cerevisiae sgs1 mgt1 strain, active compounds read high; at 50.0 µM unless noted. A digest of the protocol: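 Read-out: growth inhibition vs vehicle controls. Cells: mutant yeast strain deficient in DNA damage repair.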
Assay [4] is described as follows: NCI Yeast Anticancer Drug Screen. Data for the cln2 rad14 strain (AID 165).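 Also: 0% = growth equal to vehicle treated cultures.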 To be noted: S. cerevisiae cln2 rad14 strain, active compounds read high; at 50.0 µM unless noted. A digest of the protocol: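 Compounds are applied to the cln2 rad14 yeast strain, and growth is then compared with that of vehicle-treated cultures to give inhibition.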
Assay [5] in a line: NCI Yeast Anticancer Drug Screen. Data for the bub3 strain (AID 167). To be noted: S. cerevisiae bub3 mutant strain, active compounds read high; at 50.0 µM unless noted. The gist of the method:
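In this screen, a yeast mutant lacking normal mitotic checkpoint function is challenged with compound. Relative growth versus vehicle gives the inhibition value.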

Assay [6] can be described thus: NCI Yeast Anticancer Drug Screen. Data for the mlh1 rad18 strain (AID 175). The conditions noted are these: S. cerevisiae mlh1 rad18 strain growth inhibition, active compounds read high; at 50.0 µM unless noted. The gist of the method: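 Read-out is yeast growth inhibition, calculated against vehicle-only controls. The compound was applied to a strain engineered with DNA damage repair alterations.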

This is part of a sample that, as a whole, favours compounds with a hit. Of some 79,000 tested, about 15% had one in any assay. Unmarked numbers belong to inactive results. The source made the active and inactive calls. Rule as the data show it: active = growth inhibition above about 70%; inactive = the rest.

For `CCCCN(CCCC)CC(C(=O)Nc1ccc([N+](=O)[O-])cc1[N+](=O)[O-])/C(C)=N\NC(=O)c1ccncc1` (stereo not given), the growth inhibition is 22.7% in assay [1]; -3.65% in assay [2]; 11.8% in assay [3]; -65.1% in assay [4]; 2.55% in assay [5]; 18.1% in assay [6].

On to `CC(=O)OC1CCC2(C)C3CCC4(C)C(C(C)CCCC(C)C)CCC4C3C3CC32C1` (stereo not given), for which the growth inhibition is 30.6% in assay [1]; -21.8% in assay [2]; 29.1% in assay [3]; 3.95% in assay [4]; -3.05% in assay [5]; 0.1% in assay [6].

With `CCN(CC)Cc1c(/C=C\c2cc(OC)c(OC)c(OC)c2)ccc(OC)c1O`, the growth inhibition in assay [1] is -7.05%; in assay [2], 4.4%; in assay [3] it was 14.1%; in assay [4] it was 9.55%; in assay [5] it was 15.3%; in assay [6] it was -64%.

As for `Cc1ccc(N2C(=O)CC(N3CCCCC3)C2=O)cc1` (stereo not given), the growth inhibition is 29.1% in assay [1]; 37.7% in assay [2]; 68.2% in assay [3]; 13.2% in assay [4]; -2.05% in assay [5]; 80.2% (active) in assay [6].

As for `C[N+]1(Cc2csc(-c3ccc(Cl)cc3)n2)CCOCC1`, the growth inhibition was 3.15% in assay [1]; -25.6% in assay [2]; 10.5% in assay [3]; 9.35% in assay [4]; 0.7% in assay [5]; 4.2% in assay [6].

As to `COc1ccc(CCNC(=O)CCN2C(=O)CCC2=O)cc1OC`, the growth inhibition is 8.7% in assay [1]; -12.8% in assay [2]; 1.55% in assay [3]; -3.25% in assay [4]; -14.8% in assay [5]; -2.9% in assay [6].

Consider `CS(=O)(=O)CS(C)(=O)=O`, for which the growth inhibition in assay [1] was 18.9%; in assay [2] it was 6.15%; in assay [3] it was 8.2%; in assay [4], 14.5%; in assay [5], 0.25%; in assay [6] it was 27.9%.

With `CCOC(=O)CC1(N)CC2c3ccccc3OC(=O)C2C(=O)N1` (stereo not given), the growth inhibition is 10.6% in assay [1]; 15.1% in assay [2]; 6.15% in assay [3]; 0.45% in assay [4]; -2.8% in assay [5]; -33.6% in assay [6].

On to `CN1C(C)(C)CC(=O)C(Br)C1(C)C` (stereo not given), for which the growth inhibition is -37.8% in assay [1]; -45% in assay [2]; -33.8% in assay [3]; -6.2% in assay [4]; -6.75% in assay [5]; -29.4% in assay [6].

On to `CN(C)C(=S)S(=O)(=O)c1ccccc1`, for which the growth inhibition was 51.5% in assay [1]; 75.8% (active) in assay [2]; 81.2% (active) in assay [3]; 25.2% in assay [4]; 85.6% (active) in assay [5]; 91.2% (active) in assay [6].

On to `CCCCCC[N+]1([O-])CC[N+]([O-])(CCCCCC)CC1` (stereo not given), for which the growth inhibition in assay [1] was -6.6%; in assay [2], -7.9%; in assay [3], -1.55%; in assay [4], -43.4%; in assay [5], 0.35%; in assay [6], 7.35%.

With `CNC(=O)C(C)NC(=O)C(Cc1ccccc1)NC(=O)c1ccccc1` (stereo not given), the growth inhibition was -33% in assay [1]; -52.7% in assay [2]; -6.45% in assay [3]; 15.4% in assay [4]; 5.2% in assay [5]; -11.7% in assay [6].

As for `N#CC(C#N)N=O` (tested in a mixture with another compound), the growth inhibition is -4.1% in assay [1]; -15.3% in assay [2]; -15.2% in assay [3]; -19.7% in assay [4]; -6.9% in assay [5]; -6.25% in assay [6].

`C=CCC(O)c1ccccc1OC` (stereo not given): the growth inhibition was 9.75% in assay [1]; 9.25% in assay [2]; 20.8% in assay [3]; 5.15% in assay [4]; -5.9% in assay [5]; 7.95% in assay [6].

As for `Cc1ccc(S(=O)(=O)Nc2ccccc2-c2nc3ccc(C)cc3c(=O)o2)cc1`, the growth inhibition in assay [1] was -5.35%; in assay [2], -24.7%; in assay [3] it was -7.8%; in assay [4], 2.9%; in assay [5], -7.55%; in assay [6] it was -13.7%.

Consider `COC(=O)c1cc(C(=O)OC)c(CC(=O)C(=O)NC2C3CC4CC(C3)CC2C4)nc1CC(=O)C(=O)NC1C2CC3CC(C2)CC1C3` (stereo not given), for which the growth inhibition was 0.5% in assay [1]; 25.2% in assay [2]; -11.9% in assay [3]; 10.2% in assay [4]; 13.7% in assay [5]; 10.9% in assay [6].

Consider `CCCCCCCC[Si](c1ccccc1)(c1ccccc1)c1ccccc1`, for which the growth inhibition in assay [1] is 3.15%; in assay [2], 22%; in assay [3] it was 3.85%; in assay [4], -9.8%; in assay [5] it was -2.2%; in assay [6], 10.4%.

As to `NCC1COC(c2ccccc2)(c2ccccc2)O1` (stereo not given), the growth inhibition in assay [1] was -2.25%; in assay [2], -12.4%; in assay [3] it was -12.9%; in assay [4] it was -32.5%; in assay [5], 17.8%; in assay [6], -7.65%.

As for `COc1cc(CCCC(C(=O)O)C(=O)O)cc(OC)c1OC`, the growth inhibition in assay [1] is 14.2%; in assay [2], -13.3%; in assay [3], -11.9%; in assay [4], 15.8%; in assay [5] it was -0.9%; in assay [6], 11.7%.

For `C=CCc1cc2c(C)cc(=O)oc2c(C)c1OC(C)=O`, the growth inhibition in assay [1] is -4.1%; in assay [2] it was -23.8%; in assay [3] it was -1.1%; in assay [4], 13.1%; in assay [5], -25.9%; in assay [6] it was -2.45%.
